# Reference: PubChem BioAssay (Tox21)
# Values joined by “and” are separate entries in the source; they are usually repeats but may differ in a detail not shown here. Equal entries are not always repeated. Results filed as inconclusive are left out. Entries that show only a call come without a potency. Where a structure was tested more than once in an assay, its records may differ in their call. Active and inactive are the calls of the source. Unless noted, calls follow the shape of the dose curve; as a rule, active = well fitted curve in the direction sought with a large enough effect in the repeat runs; inconclusive = weak or mixed curves; inactive = no such curve, though single readings can be large; an effect the other way counts as inactive or inconclusive.
# What was measured:
# [1] = qHTS assay to identify small molecule agonists of the hypoxia (HIF-1) signaling pathway - cell viability counter screen (AID 1224844; calls by dose curve; also: nearly all actives have a fitted effect of over 50% in size; also: potency is read from the fitted curve at half-maximal effect)
# Summary of the method: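 HRE-bla ME-180 cells, 2,000/well in 0.5% dialyzed FBS medium, treated 17 h at 37C with compounds. Viability read in the same wells as the bla reporter, by CellTiter-Glo luminescence after 30 min at room temperature.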
# [2] = qHTS assay to identify small molecule agonists of H2AX (AID 1224845; active = well fitted activation curve with a large enough effect in the signal ratio in the repeat runs, not every such curve was filed as active; the % refers to the signal ratio)
# Summary of the method: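 Phospho-H2AX Ser139 measured by HTRF (ex 320 nm; em 665 and 620 nm) after 24 hr antibody incubation. Compounds, 15 concentrations, 0.76% DMSO, were applied to CHO-K1 cells for 3hr at 37C before lysis.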
# [3] = qHTS assay to identify small molecule agonists of the hypoxia (HIF-1) signaling pathway (AID 1224846; active = well fitted activation curve with a large enough effect in the signal ratio in the repeat runs, not every such curve was filed as active; the % refers to the signal ratio)
# Summary of the method: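 HRE-bla ME-180 beta-lactamase reporter cells in medium with 0.5% dialyzed FBS, pre-incubated 5 h then exposed to compounds 17 h at 37C, 5% CO2; reporter induction read with CCF4-AM FRET substrate.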
# [4] = qHTS assay to identify small molecule agonists of H2AX - cell viability counter screen (AID 1224847; calls by dose curve; also: nearly all actives have a fitted effect of over 30% in size; also: potency is read from the fitted curve at half-maximal effect)
# Summary of the method: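 Cytotoxicity counter screen in wild-type CHO-K1 cells: a 3 hr compound treatment at 37C across 15 concentrations, followed by CellTiter-Glo luminescence to gauge viable cells.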
# [5] = qHTS RealTime-Glo MT Cell Viability Assay in HepG2 cells - 24 hour (AID 1224867); also: nearly all actives have a fitted effect of over 50% in size; also: potency is read from the fitted curve at half-maximal effect
# Summary of the method: (§1)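 HepG2 cells (600/well) were dispensed with RealTime-Glo reagents, incubated 5 h at 37 °C, then treated with compounds in DMSO for up to 40 h. Nonlytic NanoLuc luminescence reflecting viable cells was read at each stated time point.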
# [6] = A CellTox Green Cytotoxicity Assay to monitor cytotoxicity in HEK293 cells - 0 hour (AID 1224869); also: nearly all actives have a fitted effect of over 50% in size
# Summary of the method: (§2)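 HEK293 cells, 600/well, were preincubated 5 hours and then exposed to compounds at 37 C for up to 40 hours. A cell-impermeant cyanine dye staining dead-cell DNA was read by fluorescence at 0, 8, 16, 24, 32 and 40 h time points.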
# [7] = qHTS RealTime-Glo MT Cell Viability Assay in HepG2 cells - 40 hour (AID 1224870); also: nearly all actives have a fitted effect of over 50% in size; also: potency is read from the fitted curve at half-maximal effect
# Summary of the method: (§3)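 Real-time viability: cells seeded at 600 per well together with NanoLuc and cell-permeant prosubstrate, compounds added after 5 h incubation. Luminescence tracked at 0, 8, 16, 24, 32 and 40 h of exposure.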
# [8] = A CellTox Green Cytotoxicity Assay to monitor cytotoxicity in HEK293 cells - 40 hour (AID 1224871); also: nearly all actives have a fitted effect of over 45% in size; also: potency is read from the fitted curve at half-maximal effect
# Summary of the method: as §2
# [9] = qHTS RealTime-Glo MT Cell Viability Assay in HEK293 cells - 16 hour (AID 1224872); also: nearly all actives have a fitted effect of over 50% in size; also: potency is read from the fitted curve at half-maximal effect
# Summary of the method: (§4)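 HEK293 cells seeded with NanoLuc/prosubstrate reagent, rested 5 h at 37 C, then dosed and kept at 37 C up to 40 h. Nonlytic real-time luminescence from viable cells read at 0, 8, 16, 24, 32 and 40 h.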
# [10] = qHTS RealTime-Glo MT Cell Viability Assay in HepG2 cells - 8 hour (AID 1224873); also: nearly all actives have a fitted effect of over 55% in size; also: potency is read from the fitted curve at half-maximal effect
# Summary of the method: as §3
# [11] = qHTS RealTime-Glo MT Cell Viability Assay in HEK293 cells - 40 hour (AID 1224874); conditions: RealTime-Glo luminescence; max response: stronger effect = lower value; also: nearly all actives have a fitted effect of over 50% in size; also: potency is read from the fitted curve at half-maximal effect
# Summary of the method: (§5)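 600 cells/well were plated with the nonlytic NanoLuc/prosubstrate reagent, pre-incubated 5 h, then given 23 nL of compound in DMSO. Incubation at 37 C for 40 h, with luminescence from viable-cell-reduced substrate read repeatedly from 0 h.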
# [12] = A CellTox Green Cytotoxicity Assay to monitor cytotoxicity in HEK293 cells - 24 hour (AID 1224875); also: nearly all actives have a fitted effect of over 45% in size; also: potency is read from the fitted curve at half-maximal effect
# Summary of the method: as §2
# [13] = A CellTox Green Cytotoxicity Assay to monitor cytotoxicity in HepG2 cells - 16 hour (AID 1224876); also: nearly all actives have a fitted effect of over 45% in size; also: potency is read from the fitted curve at half-maximal effect
# Summary of the method: (§6)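 HepG2 cells, 600/well, preincubated 5 h with CellTox Green dye, then exposed to Tox21 compounds in DMSO at 37 C for up to 40 h. Dead-cell DNA fluorescence read at the indicated time point.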
# [14] = qHTS RealTime-Glo MT Cell Viability Assay in HepG2 cells - 32 hour (AID 1224877); also: nearly all actives have a fitted effect of over 55% in size; also: potency is read from the fitted curve at half-maximal effect
# Summary of the method: as §1
# [15] = A CellTox Green Cytotoxicity Assay to monitor cytotoxicity in HepG2 cells - 24 hour (AID 1224878); also: nearly all actives have a fitted effect of over 45% in size; also: potency is read from the fitted curve at half-maximal effect
# Summary of the method: as §6
# [16] = A CellTox Green Cytotoxicity Assay to monitor cytotoxicity in HepG2 cells - 40 hour (AID 1224879); also: nearly all actives have a fitted effect of over 40% in size; also: potency is read from the fitted curve at half-maximal effect
# Summary of the method: as §6
# [17] = qHTS RealTime-Glo MT Cell Viability Assay in HEK293 cells - 0 hour (AID 1224880)
# Summary of the method: as §5
# [18] = qHTS RealTime-Glo MT Cell Viability Assay in HEK293 cells - 32 hour (AID 1224868)
# Summary of the method: as §4
# [19] = qHTS assay to identify small molecule antagonists of the estrogen related receptor (ERR) signaling pathway from Tox21 library (AID 1224848); also: nearly all actives have a fitted effect of over 50% in size; also: potency is read from the fitted curve at half-maximal effect
# Summary of the method: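 Reading was by luminescence 30 min after ONE-Glo addition. Before that, ERR cells at 2,000 per well had rested 6 h at 37 C/5% CO2 and then received pin-tooled compounds in DMSO for 18 h at 37 C.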
# [20] = qHTS assay to identify small molecule agonists of the estrogen related receptor (ERR) signaling pathway from Tox21 library (AID 1224849; calls by dose curve; also: nearly all actives have a fitted effect of over 15% in size); conditions: ERR reporter cell line, ONE-Glo luciferase, 18 h
# Summary of the method: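 ERR reporter cells (NTP line) pre-incubated 6 hours at 37 C, then exposed to compounds for 18 hours at 37 C. ONE-Glo luciferase luminescence was read after 30 minutes at room temperature.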
compound,measurement,setting,value
CC12CCC(CC1)C(C)(C)O2,Potency,[1],inactive
same,Potency,[2],inactive
same,outcome,[3],inactive
same,Potency,[4],inactive
same,Potency,[5],inactive
same,Potency,[6],inactive
same,Potency,[7],inactive
same,Potency,[8],inactive
same,Potency,[9],inactive
same,Potency,[10],inactive
same,max response,[11],-1.4% (inactive) and 0.858% (inactive) and 5.76% (inactive)
same,Potency,[12],inactive
same,Potency,[13],inactive
same,Potency,[14],inactive
same,Potency,[15],inactive
same,Potency,[16],inactive
same,Potency,[17],inactive
O=C1c2c(O)cccc2Cc2cccc(O)c21,Potency,[1],inactive
same,Potency,[2],inactive
same,Potency,[4],inactive
same,Potency,[5],inactive
same,Potency,[18],inactive
same,Potency,[6],inactive
same,Potency,[7],inactive
same,Potency,[8],inactive
same,Potency,[9],inactive
same,Potency,[10],inactive
same,max response,[11],-2.74% (inactive) and 0.603% (inactive) and 0.249% (inactive)
same,Potency,[12],inactive
same,Potency,[13],inactive
same,Potency,[14],inactive
same,Potency,[15],inactive
same,Potency,[16],inactive
same,Potency,[17],inactive
CCCCCCCCCCCCCCCC[N+](C)(C)Cc1ccccc1,Potency,[1],inactive and 44.4 µM (active)
same,Potency,[2],inactive
same,Potency,[4],117 µM (active) and 45.8 µM (active) and 49.2 µM (active)
same,Potency,[19],11.2 µM (active) and 11.1 µM (active) and 11.9 µM (active)
same,"activity change, positive = activation",[20]; at 42.5 µM (top of the series),-56.4% (inactive)
same,"activity change, positive = activation",[20]; at 92.4 µM (top of the series),-78.7% (inactive) and -80.7% (inactive)
same,Potency,[5],22.6 µM (active) and 15.8 µM (active) and 10.7 µM (active)
same,Potency,[6],inactive
same,Potency,[7],14.2 µM (active) and 12.5 µM (active) and 8.49 µM (active)
same,Potency,[8],50.5 µM (active) and 39.6 µM (active) and 23.9 µM (active)
same,Potency,[9],25.3 µM (active) and 28 µM (active)
same,Potency,[10],63.6 µM (active) and 39.6 µM (active) and 23.9 µM (active)
same,Potency,[11],4.5 µM (active) and 7.9 µM (active) and 3.01 µM (active)
same,Potency,[12],50.5 µM (active) and 31.4 µM (active) and 21.3 µM (active)
same,Potency,[13],50.5 µM (active) and 19.8 µM (active) and 23.9 µM (active)
same,Potency,[14],16 µM (active) and 14 µM (active) and 9.52 µM (active)
same,Potency,[15],25.3 µM (active) and 17.7 µM (active) and 19 µM (active)
same,Potency,[16],20.1 µM (active) and 14 µM (active) and 10.7 µM (active)
same,Potency,[17],inactive
CC(=O)Nc1c(I)c(NC(C)=O)c(I)c(C(=O)O)c1I,Potency,[1],inactive
same,Potency,[2],inactive
same,Potency,[4],inactive
same,Potency,[5],inactive
same,Potency,[18],inactive
same,Potency,[6],inactive
same,Potency,[7],inactive
same,Potency,[8],inactive
same,Potency,[9],inactive
same,Potency,[10],inactive
same,max response,[11],8.14% (inactive) and 7% (inactive) and 2.59% (inactive)
same,Potency,[12],inactive
same,Potency,[13],inactive
same,Potency,[14],inactive
same,Potency,[15],inactive
same,Potency,[16],inactive
same,Potency,[17],inactive
O=C(O)CC(O)C(=O)O (stereo not given),Potency,[1],inactive
same,Potency,[2],inactive
same,outcome,[3],inactive
same,Potency,[4],inactive
same,Potency,[5],inactive
same,Potency,[6],inactive
same,Potency,[7],inactive
same,Potency,[8],inactive
same,Potency,[9],inactive
same,Potency,[10],inactive
same,max response,[11],-23.9% (inactive) and -4.53% (inactive) and 7.17% (inactive)
same,Potency,[12],inactive
same,Potency,[13],inactive
same,Potency,[14],inactive
same,Potency,[15],inactive
same,Potency,[16],inactive
same,Potency,[17],inactive
CN(C)CCOC(C)(c1ccccc1)c1ccccn1 (stereo not given),Potency,[1],inactive
same,Potency,[2],inactive
same,Potency,[4],inactive
same,Potency,[19],inactive
same,"activity change, positive = activation",[20]; at 42.5 µM (top of the series),0.337% (inactive)
same,"activity change, positive = activation",[20]; at 92.4 µM (top of the series),3.01% (inactive) and -2.07% (inactive)
same,Potency,[5],inactive
same,Potency,[6],inactive
same,Potency,[7],inactive
same,Potency,[8],inactive
same,Potency,[9],inactive
same,Potency,[10],inactive
same,max response,[11],2.62% (inactive) and -0.138% (inactive) and 6.89% (inactive)
same,Potency,[12],inactive
same,Potency,[13],inactive
same,Potency,[14],inactive
same,Potency,[15],inactive
same,Potency,[16],inactive
same,Potency,[17],inactive
CN(C)CCOC(c1ccccc1)c1ccccc1,Potency,[1],inactive
same,Potency,[2],inactive
same,Potency,[4],inactive
same,Potency,[5],inactive
same,Potency,[18],inactive
same,Potency,[6],inactive
same,Potency,[7],inactive
same,Potency,[8],inactive
same,Potency,[9],inactive
same,Potency,[10],inactive
same,max response,[11],-18.9% (inactive) and -8.63% (inactive) and 0.403% (inactive)
same,Potency,[12],inactive
same,Potency,[13],inactive
same,Potency,[14],inactive
same,Potency,[15],inactive
same,Potency,[16],inactive
same,Potency,[17],inactive
Cc1cn([C@H]2C=C[C@@H](CO)O2)c(=O)[nH]c1=O,Potency,[1],inactive
same,Potency,[4],inactive
same,Potency,[5],inactive
same,Potency,[18],inactive
same,Potency,[6],inactive
same,Potency,[7],inactive
same,Potency,[8],inactive
same,Potency,[9],inactive
same,Potency,[10],inactive
same,max response,[11],3.84% (inactive) and 0.681% (inactive)
same,Potency,[12],inactive
same,Potency,[13],inactive
same,Potency,[14],inactive
same,Potency,[15],inactive
same,Potency,[16],inactive
same,Potency,[17],inactive
Cc1cc(=O)oc2cc(O)ccc12,Potency,[1],inactive
same,Potency,[4],inactive
same,Potency,[5],inactive
same,Potency,[6],inactive
same,Potency,[7],inactive
same,Potency,[8],inactive
same,Potency,[9],inactive
same,Potency,[10],inactive
same,max response,[11],-14.5% (inactive) and -7.95% (inactive) and -6.84% (inactive)
same,Potency,[12],inactive
same,Potency,[13],inactive
same,Potency,[14],inactive
same,Potency,[15],inactive
same,Potency,[16],inactive
same,Potency,[17],inactive
CCCCOC(=O)c1ccc(O)cc1,Potency,[1],inactive
same,Potency,[2],inactive
same,Potency,[4],inactive
same,Potency,[5],inactive
same,Potency,[6],inactive
same,Potency,[7],inactive
same,Potency,[8],49.6 µM (active) and inactive
same,Potency,[9],24.8 µM (active) and inactive
same,Potency,[10],inactive
same,Potency,[11],24.8 µM (active) and 21.9 µM (active)
same,Potency,[12],inactive
same,Potency,[13],inactive
same,Potency,[14],inactive
same,Potency,[15],inactive
same,Potency,[16],inactive
same,Potency,[17],inactive
